Inconclusive results are not listed. Entries that show only a call come without a potency. Activity calls are given as the source filed them. Calls come from the whole dose curve; as a rule, active = well fitted curve in the direction sought with a large enough effect; inconclusive = small, poorly fitted or top-dose-only effect, or another doubt; inactive = no such curve, though single readings can be large; an effect the other way counts as inactive or inconclusive.
Key:
[1] = qHTS for Inhibitors of the Aldehyde Dehydrogenase Family (ALDH1A2, ALDH1A3, ALDH2, ALDH3A1) (AID 2061307); note: nearly all actives have a fitted effect of over 50% in size; for potency: test system not described further here; potency is the fitted concentration of half-maximal effect
[2] = biological target: Aldehyde dehydrogenase, mitochondrial (Homo sapiens) (UniProt P05091); assay: qHTS for Inhibitors of the Aldehyde Dehydrogenase Family (ALDH2) Primary screen (AID 2061308); note: nearly all actives have a fitted effect of over 55% in size
[3] = biological target: Retinaldehyde dehydrogenase 3 (Homo sapiens) (UniProt P47895); assay: qHTS for Inhibitors of the Aldehyde Dehydrogenase Family (ALDH1A3) Confirmatory screens (AID 2061311); note: nearly all actives have a fitted effect of over 60% in size; note: potency is the fitted concentration of half-maximal effect
[4] = biological target: Retinal dehydrogenase 2 (Homo sapiens) (UniProt O94788); assay: qHTS for Inhibitors of the Aldehyde Dehydrogenase Family (ALDH1A2) Confirmation screens (AID 2061314); note: nearly all actives have a fitted effect of over 65% in size; note: potency is the fitted concentration of half-maximal effect
[5] = biological target: Retinaldehyde dehydrogenase 3 (Homo sapiens) (UniProt P47895); assay: qHTS for Inhibitors of the Aldehyde Dehydrogenase Family (ALDH1A3) Primary screen (AID 2061315)
[6] = biological target: Aldehyde dehydrogenase 1A1 (Homo sapiens) (UniProt P00352); assay: qHTS for Inhibitors of the Aldehyde Dehydrogenase Family (ALDH1A1) Confirmatory screens (AID 2061316); note: nearly all actives have a fitted effect of over 65% in size; note: potency is the fitted concentration of half-maximal effect

## COc1ccccc1-c1noc(CNc2cccc(C#N)c2)n1
[1]
  Potency: inactive

## CCOC(=O)c1ccc2c(c1)c(C(C)=O)c(C)n2-c1ccc(OC)cc1
[1]
  Potency: inactive
[2]
  Potency: inactive
[3]
  Potency: inactive
[4]
  Potency: inactive
[5]
  Potency: inactive
[6]
  Potency: inactive

## CC(=O)Nc1ccc(OCc2cccc(C3Nc4ccccc4C(=O)N3Cc3ccco3)c2)cc1 (stereo not given)
[1]
  Potency: 10.1 µM (active)
[2]
  Potency: inactive
[3]
  Potency: 12.7 µM (active)
[4]
  Potency: 14.2 µM (active)
[5]
  Potency: inactive
[6]
  Potency: 5.65 µM (active)

## O=C(c1ccco1)N1CCN(c2nc(-c3ccc(Br)cc3)cs2)CC1
[1]
  Potency: 3.98 µM (active)
[2]
  Potency: inactive
[3]
  Potency: 15.8 µM (active)
[4]
  Potency: inactive
[5]
  Potency: inactive

## Cc1ccc(S(=O)(=O)Nc2cnccc2C(=O)Nc2nc(-c3ccc4c(c3)CCCC4)cs2)cc1
[1]
  Potency: 22.5 µM (active)
[2]
  Potency: inactive
[3]
  Potency: inactive
[4]
  Potency: 8.96 µM (active)
[5]
  Potency: inactive
[6]
  Potency: 11.3 µM (active)

## O=S(=O)(NN1CCOCC1)c1ccc(Br)cc1
[1]
  Potency: 22.5 µM (active)
[2]
  Potency: inactive
[3]
  Potency: inactive
[4]
  Potency: 11.3 µM (active)
[5]
  Potency: inactive
[6]
  Potency: 3.57 µM (active)

## COc1ccccc1-c1nc(-c2ccc(C(=O)O)cc2)no1
[1]
  Potency: 2.14 µM (active)
[2]
  Potency: inactive
[3]
  Potency: 1.13 µM (active)
[4]
  Potency: inactive
[6]
  Potency: inactive

## NC(=O)C1CCN(c2ncc(-c3ccc4c(c3)OC(F)(F)O4)s2)CC1
[1]
  Potency: 10.1 µM (active)
[2]
  Potency: inactive
[3]
  Potency: inactive
[4]
  Potency: inactive
[5]
  Potency: inactive

## CN(C)c1cccc(-c2cnc(N3CCC(C(N)=O)CC3)s2)c1
[1]
  Potency: 8.96 µM (active)
[2]
  Potency: inactive
[3]
  Potency: 15.9 µM (active)
[4]
  Potency: inactive
[6]
  Potency: 10.1 µM (active)

Source: PubChem BioAssay (NCATS)
